# Test results reported in ChEMBL document CHEMBL4513135, “CO-ADD screening of IQOG CSIS (Spain) compounds”.
# “And” between values parts separate entries of the source, which are not always exact repeats. Identical values can stand only once. Entries with a potency or affinity are not part of this list.
# What was measured:
# Staphylococcus aureus = details: Concentration 32 ug.mL-1, ASSAY_TEST Inhibition of Bacterial Growth, detection method Absorption (OD600), MEDIA CAMHB, plate type 384well, NBS, CORNING #3640, time 18 hr
# Escherichia coli = details: Concentration 32 ug.mL-1, ASSAY_TEST Inhibition of Bacterial Growth, detection method Absorption (OD600), MEDIA CAMHB, plate type 384well, NBS, CORNING #3640, time 18 hr
Compound,Inhibition (Staphylococcus aureus),Inhibition (Escherichia coli),Inhibition (Staphylococcus aureus; 32 ug/mL),Inhibition (Escherichia coli; 32 ug/mL)
C/C=C(/C#N)C(=O)OC,-6.91%,-6.93%,–,–
Cc1ccc(C2CC2(N)C(=O)O)cc1.Cl (stereo not given),8.71%,6.19%,–,–
N#Cc1c(N)nc(NCCCC2CCN(Cc3ccccc3)CC2)c(C#N)c1-c1ccccc1,56.22%,-16.73%,–,–
Nc1c2c(nc3c1c1ccccc1n3Cc1ccccc1)CCCC2,17.35%,-10.77%,–,–
Cc1ccc(C2C(C#N)=C(N)Oc3c2ccc2ccccc32)cc1 (stereo not given),-4.2%,-2.25%,–,–
C#CCNC(=O)c1cc2cc(OCCCC3CCN(Cc4ccccc4)CC3)ccc2[nH]1,18.56%,-12.4%,–,–
CSC1=NC(=Cc2ccccc2)C(=O)N1C,5.89%,10.03%,–,–
CC(C)(C)OC(=O)Nc1ccc(Br)cn1,40.42%,-0.9%,–,–
CC(C)(C)OC(=O)Nc1ccccn1,38.41%,-0.38%,–,–
C#CCNc1nc(N)c(C#N)c(-c2ccccc2)c1C#N,3.95%,15.49%,–,–
N#Cc1c(N)nc(NCCC2CCN(Cc3ccccc3)CC2)c(C#N)c1-c1ccccc1,34.16%,-9%,–,–
CC1=C(C(=O)O[C@@H]2C[C@@]3(C)CC[C@H]2C3(C)C)C(c2ccccc2)C(C#N)=C(N)O1 (stereo not given in full),-12.42%,16.17%,–,–
N#Cc1c(-c2ccccc2)c2c(ccc3ccccc32)oc1=O,27.54%,15.75%,–,–
COc1ccc(C2c3c(nc4c(c3N)CCCC4)Oc3ccc4ccccc4c32)c(OC)c1 (stereo not given),15.3%,3.89%,–,–
N#Cc1cc2c(N)c3c(nc2nc1Cl)CCN(Cc1ccccc1)C3,31.61%,-4.39%,–,–
Cc1nn(-c2ccccc2)c2ncnc(NCc3ccccc3)c12,16.34%,7.89%,–,–
c1ccc(-c2nc3c4cnn(-c5ccccc5)c4ncn3n2)cc1,14.04%,8.07%,–,–
Cn1c(C(=O)O)cc2ccccc21,7.02%,5.49%,–,–
COc1ccc(C2C(C#N)=C(N)Oc3ccc4ccccc4c32)cc1OC (stereo not given),19.72%,-23.42%,–,–
CCOC(=O)c1cc2cc(OC)ccc2n1C,-7.5%,-9.48%,–,–
COc1ccc2c(c1)cc(/C=C/[N+](=O)[O-])n2C,10.15%,1.2%,–,–
N#Cc1cc(C#N)c(NCCCC2CCN(Cc3ccccc3)CC2)nc1N,49.11%,-3.28%,–,–

Compound,Inhibition (Staphylococcus aureus),Inhibition (Escherichia coli),Inhibition (Staphylococcus aureus; 32 ug/mL),Inhibition (Escherichia coli; 32 ug/mL)
Cl.ClCCCN1CCCCC1,19.47%,17.01%,–,–
CSC1=NC(=Cc2cn(C)c3ccccc23)C(=O)N1C,3.9%,-1.24%,–,–
Cn1ccnc1C1C(C#N)=C(N)Oc2c1ccc1cccnc21 (stereo not given),12.96%,-14.85%,–,–
CCOC(=O)c1c(C)nc(NCC2CCN(Cc3ccccc3)CC2)c(C#N)c1-c1ccccc1,24.62%,-10.38%,–,–
CC(=O)Nc1nn(C)c2nc3nc4c(c(N)c3cc12)CCCC4,–,–,26.15% and 21.32%,-7.37% and -4.67%
C/C(Cc1ccccc1)=N\NC(=O)c1c[nH]c2ccccc12,5.98%,14.48%,–,–
CCOC(=O)C1=C(C)Oc2nc3c(c(N)c2C1c1nccn1C)CCCCC3 (stereo not given),10.64%,-6.7%,–,–
N#Cc1c(N)nc(N)c(C#N)c1-c1ccccc1,24.97%,-10.66%,–,–
COc1ccc(C=C2N=C(SC)N(C)C2=O)cc1,-4.46%,0.92%,–,–
Cc1[nH]nc2c1C(c1cccc([N+](=O)[O-])c1)C(C#N)=C(N)O2 (stereo not given),7.57%,4.04%,–,–
COc1cc(C2C(C#N)=C(N)Oc3c2ccc2ccccc32)ccc1O (stereo not given),50.2%,-13.64%,–,–
COc1[nH]c(=O)ccc1C#N,31.13%,-5.91%,–,–
C#CCNc1nc(NC2CCN(Cc3ccccc3)CC2)c(C#N)cc1C#N.Cl,-1.55%,-6.24%,–,–
NOC(=O)C1CCN(Cc2ccccc2)CC1,21.2%,1.52%,–,–
O=C(O)n1ccc2ccccc21,10.57%,9.43%,–,–
C#CCN(C)Cc1cc2cc(OC)ccc2n1C,33.86%,-8.2%,–,–
C#CCN(C)c1cc(Cl)nc(N)n1,26.35%,-8.33%,–,–
ClCCC1CCN(Cc2ccccc2)CC1,26.32%,16.74%,–,–
CC1=NC(=Cc2ccccc2)C(=O)S1,13.03%,9.12%,–,–
O=C1OC(c2ccccc2)=NC1=Cc1ccc([N+](=O)[O-])cc1,5.7%,7.71%,–,–
C#CCNc1[nH]c2ccc(O)cc2c1C#N,30.3%,-3.92%,–,–
CCOC(=O)C1=C(C)Oc2nc3c(c(N)c2C1c1nccn1C)CCC3 (stereo not given),6.58%,-22.18%,–,–

Compound,Inhibition (Staphylococcus aureus),Inhibition (Escherichia coli),Inhibition (Staphylococcus aureus; 32 ug/mL),Inhibition (Escherichia coli; 32 ug/mL)
CCC(CC)NNC(=O)c1c[nH]c2ccccc12.Cl,4.35%,0.83%,–,–
N#Cc1c(Cl)nc(N2CCCCC2)c(C#N)c1-c1ccccc1,-12.16%,17.72%,–,–
CC(=O)Oc1ccc(C=C2N=C(c3ccccc3)OC2=O)cc1,10.97%,17.49%,–,–
N#CC1=C(N)Oc2c(ccc3ccccc23)C1c1c(Cl)cccc1Cl (stereo not given),8.27%,6.46%,–,–
N#Cc1cc(C#N)c(N2CCCC2)nc1N1CCCC1,17.61%,8.77%,–,–
C#CCN(C)c1nc(OC)c(C#N)c(-c2ccccc2)c1C#N,44.46%,-5.76%,–,–
Cl.OCC1CCN(Cc2ccccc2)CC1,26.15%,15.91%,–,–
O=C(NN=Cc1c[nH]c2ccccc12)c1cccc2ccccc12,15.12%,10.09%,–,–
COc1cc(C2c3c(nc4c(c3N)CCCC4)Oc3ccc4ccccc4c32)cc(OC)c1OC (stereo not given),14.84%,14.05%,–,–
CCOC(=O)c1c(C)nc(/N=N/c2nc(C)c(C(=O)OCC)c(-c3ccccc3)c2C#N)c(C#N)c1-c1ccccc1,11.27%,6.76%,–,–
COc1ccc(/C=C2/N=C(c3ccccc3)OC2=O)cc1OC,-19.31%,-9.68%,–,–
CCOC(=O)c1cc2cc(OC(=O)Oc3ccc([N+](=O)[O-])cc3)ccc2[nH]1,13.73%,-33.4%,–,–
C#CCN1CCc2nc3nc(NC4CCN(Cc5ccccc5)CC4)c(C#N)cc3c(N)c2C1,26.68%,-8.32%,–,–
Cl.Nc1c2c(nc3c1C(c1ccccc1)c1c(ccc4ccccc14)O3)CCCC2 (stereo not given),8.92%,12.69%,–,–
O=C(O)c1cc2ccccc2[nH]1 [INDOLE-2-CARBOXYLIC ACID],5.6%,18.03%,–,–
COC(=O)C1(NC(=O)c2ccccc2)CC1c1ccccc1 (stereo not given),1.83%,-4.02%,–,–
C=C1CN(C)c2c(C#N)cc(C#N)c(=S)n21,18.51%,-1.72%,–,–
N#Cc1c(Cl)nc(NC2CCN(Cc3ccccc3)CC2)c(C#N)c1-c1ccccc1,-0.92%,-18.84%,–,–
COc1ccc(C2c3ccc4ccccc4c3OC(=NBr)C2(Br)C#N)cc1OC (stereo not given),21.78%,-14.95%,–,–
COc1cccc(C2c3c(ccc4ccccc34)OC(=NBr)C2(Br)C#N)c1 (stereo not given),39.2%,-16.78%,–,–
NNC(=O)Cc1c[nH]c2ccccc12,10.37%,13.76%,–,–
N#Cc1c(N)nc(Cl)c(C#N)c1-c1ccccc1,17.3%,12.56%,–,–

Compound,Inhibition (Staphylococcus aureus),Inhibition (Escherichia coli),Inhibition (Staphylococcus aureus; 32 ug/mL),Inhibition (Escherichia coli; 32 ug/mL)
Cc1nn(-c2ccccc2)c2ncn3nc(-c4ccccc4)nc3c12,11.88%,13.25%,–,–
C/C(=N\NC(=O)c1cc2ccccc2n1Cc1ccccc1)C1CC1,7.87%,7.24%,–,–
COC(=O)C(NC(=O)c1ccccc1)=C(C)c1ccccc1,11.03%,2.63%,–,–
CCOC(=O)CCc1c[nH]c2ccccc12,-15.79%,-15.2%,–,–
C1CNCCNCCNCCNC1,30%,9.31%,–,–
COc1ccc2c(c1)cc(C(=O)Nc1ccccc1)n2C,20.93%,-8.29%,–,–
CC1CC(=O)Nc2c1c(Cl)nc1nc3c(c(N)c21)CCCC3 (stereo not given),34.68%,-17.09%,–,–
COc1ccc(CNNC(=O)c2cc3ccccc3[nH]2)cc1O,5.63%,2.63%,–,–
N#CC1=C(N)Oc2c(ccc3ccccc23)C1c1cccc([N+](=O)[O-])c1 (stereo not given),17.39%,-10.4%,–,–
c1ccc(CNc2ncnc3c2cnn3-c2ccccc2)cc1,7.54%,6.64%,–,–
COC(=O)C(=Cc1ccc([N+](=O)[O-])cc1)NC(=O)c1ccccc1,7.69%,6.65%,–,–
C#CCN(C)c1nc(Sc2ccccc2)c(C#N)c(-c2ccccc2)c1C#N,6.49%,1.09%,–,–
C#CCN(C)Cc1cc2cc(OCCC3CCN(Cc4ccccc4)CC3)ccc2n1C.Cl,28.43%,-29.82%,–,–
O=C(Cc1c[nH]c2ccccc12)N/N=C/c1ccco1,4.9%,-3.66%,–,–
Cc1nc2c(cc1C#N)c(N)nn2C,30.49%,0.08%,–,–
Cl.OCCCC1CCNCC1,22.6%,13.14%,–,–
C#CCN(C)Cc1cc2cc(O)ccc2n1C.Cl,21.22%,-11.62%,–,–
CC(=O)Oc1cccc(C=C2N=C(c3ccccc3)OC2=O)c1,11%,13.2%,–,–
C#CCNc1nc(NC2CCN(Cc3ccccc3)CC2)c(C#N)c(-c2ccccc2)c1C#N,-5.25%,-23.87%,–,–
